# Experimental data from PubChem BioAssay AID504534 (National Center for Advancing Translational Sciences (NCATS), 2011).
# Results filed as inconclusive are left out. The source made the active and inactive calls. Calls come from the whole dose curve; as a rule, active = well fitted curve in the direction sought with a large enough effect; inconclusive = small, poorly fitted or top-dose-only effect, or another doubt; inactive = no such curve, though single readings can be large or run the other way.
# Assay: Secondary Assay for Inhibitors of Human Cdc-like kinase 4 (Clk4): HEK-293 Cell Viability Assay;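 note: cytotoxic hits lower the ATP light signal so activity reflects loss of viability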; for activity change, negative = cytotoxicity: % of control where 0% means no effect
# Settings: HEK-293 viability, ATP luminescence (CellTiter-Glo), 24/48 h; series mostly up to 46.1 µM; activity change, negative = cytotoxicity: at the top concentration
# How it was run: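 Cytotoxicity was measured as ATP luminescence (CellTiter-Glo) after 24 or 48 h compound exposure at 37 degrees C. HEK-293 cells in MEM with 10% FBS had been seeded 4 h earlier.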
# Potency is the fitted concentration of half-maximal effect.
Structure (SMILES),"activity change, negative = cytotoxicity",Potency
Cc1cccc(CNc2ncnc3ccc(-c4ccc5c(c4)OCO5)cc23)c1,-12.4% (inactive),–
Cc1cccc(CNc2ncnc3ccc(-c4ccc5c(c4)OCCO5)cc23)c1,-23.9% (inactive),–
CCOC(=O)c1ccoc1-c1ccc2ncnc(NCc3ncc[nH]3)c2c1,-11.2% (inactive),–
c1nc(N2CCC(N3CCCC3)CC2)c2cc(-c3ccc4c(c3)OCO4)ccc2n1,-6.56% (inactive),–
Cc1nc(CCNc2ncnc3ccc(-c4ccc5c(c4)OCO5)cc23)cs1,-12.5% (inactive),–
c1cncc(CNc2ncnc3ccc(-c4ccoc4)cc23)c1,-11.3% (inactive),–
c1nc(NCC2CCOC2)c2cc(-c3ccc4c(c3)OCO4)ccc2n1 (stereo unspecified),4.83% (inactive),–
c1nc(NCC2CCCCC2)c2cc(-c3ccc4c(c3)OCO4)ccc2n1,-14.3% (inactive),–
c1csc(CNc2ncnc3ccc(-c4ccc5c(c4)OCCO5)cc23)c1,0.849% (inactive),–
Cc1nc(CNc2ncnc3ccc(-c4ccoc4)cc23)cs1,2.4% (inactive),–
CCCN(Cc1cccs1)c1ncnc2ccc(-c3ccc4c(c3)OCO4)cc12,-4.38% (inactive),–
Clc1ccccc1-c1ccc2ncnc(NCc3ccc4c(c3)OCO4)c2c1,-7.88% (inactive),–
Cc1nc(CN(C)c2ncnc3ccc(-c4ccc5c(c4)OCO5)cc23)cs1,–,28.1 µM (active)
Cc1ccc(CN(C)c2ncnc3ccc(-c4ccc(CO)n4C)cc23)o1,-21.2% (inactive),–
Cc1ccc(CNc2ncnc3ccc(-c4ccoc4C)cc23)o1,-14.1% (inactive),–
Fc1cccc(CNc2ncnc3ccc(-c4ccc5c(c4)OCO5)cc23)c1,4.03% (inactive),–
Cc1ccc(CN(C)c2ncnc3ccc(-c4ccc(CO)o4)cc23)o1,–,12.5 µM (active)
CS(=O)(=O)CCNCc1ccc(-c2ccc3ncnc(Nc4ccc(OCc5cccc(F)c5)c(Cl)c4)c3c2)o1,4.65% (inactive),–
Cc1csc(CNc2ncnc3ccc(-c4ccc5c(c4)OCCO5)cc23)c1,-15.6% (inactive),–
Cc1ccc(CNc2ncnc3ccc(-c4ccc5c(c4)OCO5)cc23)s1,-28.5% (inactive),–
Fc1cccc(CNc2ncnc3ccc(-c4cccnc4)cc23)c1,-4.29% (inactive),–
CN(CC1CCCO1)c1ncnc2ccc(-c3ccc4c(c3)OCO4)cc12 (stereo unspecified),-9.72% (inactive),–
COc1cccc(-c2ccc3ncnc(NCc4ccc5c(c4)OCO5)c3c2)c1,7.41% (inactive),–
O=C(O)c1ccc(-c2ccc3ncnc(NCCc4cnc[nH]4)c3c2)o1,0.179% (inactive),–
C[C@@H](O)c1ccc(-c2ccc3ncnc(NCc4cccs4)c3c2)o1,–,inactive
CCOC(=O)c1ccc(-c2ccc3ncnc(NCc4ccc(C)o4)c3c2)o1,7.87% (inactive),–
